In the library only some 3.3% were active in any assay of this set; here they are far more common.
LmPK inhibitor: LmPK (Leishmania mexicana) enzyme inhibition; purified LmPK, Kinase-Glo ATP luminescence, 1 h; Potency, µM (highest dose often 57.5 µM), most hits filed as inhibitors; actives 0.37% (n = 290,000); AID 1721
Target sequence (Q27686 whole entry, looked up): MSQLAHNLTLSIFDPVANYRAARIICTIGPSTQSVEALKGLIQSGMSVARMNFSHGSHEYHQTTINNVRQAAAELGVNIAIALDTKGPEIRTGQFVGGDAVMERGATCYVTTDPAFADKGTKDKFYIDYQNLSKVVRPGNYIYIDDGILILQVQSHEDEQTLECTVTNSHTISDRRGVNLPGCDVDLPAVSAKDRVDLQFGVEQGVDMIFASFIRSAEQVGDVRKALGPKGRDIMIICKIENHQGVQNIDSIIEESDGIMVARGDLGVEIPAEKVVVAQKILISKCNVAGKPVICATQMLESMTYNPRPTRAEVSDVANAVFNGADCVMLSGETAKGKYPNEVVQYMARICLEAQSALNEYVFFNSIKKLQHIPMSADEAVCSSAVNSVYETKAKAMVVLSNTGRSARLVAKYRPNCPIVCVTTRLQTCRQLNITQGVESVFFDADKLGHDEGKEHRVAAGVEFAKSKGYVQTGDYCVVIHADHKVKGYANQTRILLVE
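0.1 nM LmPK, 0.5 mM PEP, 0.1 mM ADP; 50 mM imidazole pH 7.2, 7 mM MgCl2, 50 mM KCl; 1 h RT. Kinase-Glo luminescence readout, normalized to no-enzyme (full inhibition) and uninhibited wells.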
Sm TGR block: S. mansoni TGR enzyme inhibition | Q962Y6 | purified TGR, DTNB reduction, TNB absorbance 405 nm | Potency, µM (doses to about 114 µM), actives largely listed as inhibitors | actives 3% (n = 360,000) | AID 485364; note: nearly all actives have a fitted effect of over 60% in size
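TGR 20 nM + NADPH 100 uM (dispensed conc.), cpd preinc 15 min RT; start with NADPH (500 uM addition) then DTNB (15 mM addition). Kinetic TNB absorbance, 405 nm filter. Four-parameter Hill fit across titration.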
RE007 growth inh: less growth of the S. pombe RE007 Vpr strain; Potency, µM (top dose mostly 92.2 µM), most hits filed as inhibitors; S. pombe RE007 Vpr strain, BacTiter-Glo ATP luminescence, 24 h; actives 0.21% (n = 360,000); active = well fitted falling curve with a large enough effect; inconclusive = small, poorly fitted or top-dose-only effect; inactive = no such curve, though single readings can be large or run the other way; note: nearly all actives have a fitted effect of over 50% in size
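Fission yeast strain RE007, carrying one chromosomally integrated HIV-1 vpr copy, was seeded at OD 0.01 in PMG+AL medium with 23 nL pinned compound. After 24 h at 30 °C and 99% humidity, viability was read by BacTiter-Glo luminescence.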
NS1 function inh: influenza NS1 inhibition; AID 2326; Potency, µM (doses to about 46.1 µM); actives 0.4% (n = 270,000); calls by dose curve; note: actives are rising curves; nearly all actives have a fitted effect of over 50% in size
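Read-out: OD600 growth recovery of NS1-expressing budding yeast. Cells grown overnight at 30C in -URA glucose medium, washed, resuspended and diluted 1:100 in 2% galactose assay medium, pH 6.0. Same strain lacking NS1 served as positive control.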
Tb PYK inh: inhibitors of Trypanosoma brucei pyruvate kinase; Potency, µM (titrated, usually from 76.8 µM), hits mostly inhibitors; AID 624173; actives 0.12% (n = 410,000); TbPYK enzyme, Kinase-Glo Plus ATP luminescence, 45 min; Q57TT1; note: nearly all actives have a fitted effect of over 50% in size
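Assay buffer: 50 mM TEA pH 7.2, 100 mM KCl, 10 mM MgCl2, 0.05% BSA, 0.01% Tween-20. Pyruvate kinase from T. brucei plus substrate met compound, then ADP (130 uM final). Luminescence was read post 45 min RT.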
SARS PLpro yeast: blocks SARS-CoV papain-like protease in a yeast assay; S. cerevisiae expressing SARS-CoV PLpro, growth rescue; AID 485353; actives 0.19% (n = 330,000); Potency, µM (series often up to 32.9 µM), actives largely listed as activators; calls by dose curve; note: nearly all actives have a fitted effect of over 55% in size
Numbers stand for hits; - = inactive; ? = inconclusive; . = not tested or not shown; [ ] = another dose, or the depositor's remark. Unless noted, calls come from the whole dose curve; as a rule, active = well fitted curve in the direction sought with a large enough effect; inconclusive = small, poorly fitted or top-dose-only effect, or another doubt; inactive = no such curve, though single readings can be large; an effect the other way counts as inactive or inconclusive.

SMILES | LmPK inhibitor | Sm TGR block | RE007 growth inh | NS1 function inh | Tb PYK inh | SARS PLpro yeast
O=C(CC(C(=O)O)P(=O)(c1ccccc1)c1ccccc1)c1ccc(Br)cc1 (stereo unspecified) | - | 28.2µM | - | - | - | -
COc1ccc(CCN(C)Cc2c(O)ccc3ccccc23)cc1OC | - | 1.4µM | - | - | - | -
CS[C@]12C(=O)C[C@]3(C)[C@@H](CC[C@@]3(O)C(=O)CO)[C@@H]1CCC1=CC(=O)CC[C@]12C | . | . | . | - | . | .
O=C(NC(=S)Nc1ccccc1[N+](=O)[O-])c1cncc(Br)c1 | - | 20µM | - | - | - | -
COc1ccc(NC(=O)c2c(NCc3ccc(N(C)C)cc3)sc3c2CCC3)cc1 | . | 32µM | . | . | ? | .
CCS(=O)(=O)c1ccc2oc(SCC(=O)NCCc3ccc(OC)cc3)nc2c1 | - | - | - | - | - | -
Cc1ccc(OCCCC(=O)NC2CCCCC2)cc1 | - | 39.8µM | - | - | - | -
O=C(C1CCN(S(=O)(=O)Cc2ccccc2)CC1)N1CCN(c2ccccc2F)CC1 | . | - | . | . | - | .
Cc1ccc(C(=O)c2c3ccc([N+](=O)[O-])cc3[n+]([O-])n2CCCN)cc1 | . | 35µM | - | . | - | -
COc1ccc(S(=O)(=O)NCCc2nnc3ccc(SCC(=O)Nc4ccc(C(F)(F)F)cc4)nn23)cc1 | . | - | . | . | - | .
COc1ccc(C(CC(=O)Nc2cccc(C)c2C)N2Cc3ccccc3C2=O)cc1 (stereo unspecified) | . | - | . | . | - | .
COc1cc(-c2nnc(SCC(=O)c3ccc(C)cc3)o2)cc(OC)c1OC | - | - | - | - | - | -
O=C1CN(C(=O)COc2ccc(Cl)cc2Cl)C(c2ccc(F)cc2)c2cc(F)ccc2N1 (stereo unspecified) | . | - | . | . | - | .
C=C1C(=O)O[C@@H]2[C@H]1[C@@H](OC(=O)/C(C)=C/C)C/C(C)=C\C(=O)/C=C(\C)[C@@H]2O | - | 5.62µM | - | - | - | -
Oc1ccc(/C=N/Nc2cc(N3CCOCC3)nc(N3CCOCC3)n2)cc1O | - | 50.1µM | - | ? | - | -
Cc1cccnc1Nc1nc(-c2ccccn2)cs1 | - | - | 40µM | - | - | -
COc1cccc(N2CCN(C(=O)c3cnc4c(-c5ccc(F)cc5)c(C)nn4c3C)CC2)c1 | . | - | . | . | - | .
COc1ccc(S(=O)(=O)NCCc2cn3nc(C)c(C)nc3n2)cc1C | - | 45µM | - | - | - | -
CC(C)CC(=O)NC1(C(F)(F)F)C(=O)Nc2c1c(=O)[nH]c(=O)n2-c1ccccc1 (stereo unspecified) | . | - | . | . | - | .
Cn1c(CO)cnc1S(=O)(=O)Cc1ccc([N+](=O)[O-])cc1 | - | 28µM | - | - | - | -
CC(C)c1ccc(S(=O)(=O)/N=C2/C=CC(=O)c3ccccc32)cc1 | - | 8.9µM | . | . | . | -
Cc1cc(C(=O)C(C)Cl)c(C)n1Cc1ccco1 (stereo unspecified) | - | 28µM | - | . | - | -
Nc1nnc2cc(F)ccc2n1 | . | . | - | . | - | .
CC1=CC(=C(c2ccc(N)cc2)c2ccc(N)cc2)C=CC1=N | . | . | . | . | - | .
Cc1cccc(CN2CCN(C(=O)CCl)CC2)c1 | - | 35µM | - | - | - | -
SMILES | LmPK inhibitor | Sm TGR block | RE007 growth inh | NS1 function inh | Tb PYK inh | SARS PLpro yeast
CCN(CC)CCN1C(=O)C(=O)/C(=C(/O)c2ccc(OC)cc2)C1c1ccco1 (stereo unspecified) | - | 40µM | - | - | - | -
CCCN(CCC)S(=O)(=O)c1ccc2c(c1)N(CC(=O)NC(C)c1ccccc1)C(=O)CS2 (stereo unspecified) | . | - | . | . | -[15.4 µM] | .
O=C(NC(=S)Nc1ccccc1O)c1cncc(Br)c1 | . | . | - | . | - | .
O=[N+]([O-])c1ccccc1/C=N/Nc1nccnc1Cl | ? | - | - | - | - | -
CCOc1ccccc1-n1nnnc1SCC(=O)NC(=O)NCc1ccco1 | - | 44.7µM | - | - | - | -
O=[N+]([O-])/C(=C\Nc1ccccc1)S(=O)(=O)c1ccccc1 | - | 40µM | - | - | - | -
COc1ccc(S(=O)(=O)Cc2ccc(C(=O)NCc3ccccn3)o2)cc1 | - | 35.5µM | - | - | - | -
O=C(NCCc1ccccc1)C1COc2ccccc2O1 (stereo unspecified) | - | - | - | - | - | -
CCN(CC)CCNC(=S)Nc1ccc2nc(N3CCCC3)cc(C)c2c1 | -[11.5 µM] | - | - | . | - | -

Screening data deposited in PubChem by National Center for Advancing Translational Sciences (NCATS).
